According to PubChem BioAssay AID463173 (ICCB-Longwood Screening Facility, Harvard Medical School, 2010):
Screen size: about 52,000 compounds; about 1,700 (3.3%) were called active. Rule as the data show it: active = survival mostly below about 52% (no sharp cut-off); inactive = mostly above about 56%. This excerpt belongs to a sample that is enriched for actives.

Tested on: Wild type
Assay: growth inhibition of S. aureus wild type versus tarO mutant, primary screen, teichoic acid synthesis inhibitors, RN4220, OD600 (AID 463173)
Settings: S. aureus RN4220 wild type/DeltatarO growth, OD600, 18 h, active compounds read low, screened at 18.75 µg/mL (by protocol)

SMILES | survival
CCOc1ccc(CNC(=O)Cn2nc(C)c3c(C)n(-c4ccc(C)cc4)nc3c2=O)cc1 | 78% (inactive)
O=C(c1cccc(Cl)c1)N1CCC(c2nc3c(nnn3Cc3ccc(F)cc3F)c(=O)[nH]2)CC1 | 9% (active)
CCOC(=O)c1c(S(=O)(=O)NCC(=O)N2CCN(c3ccccc3)CC2)c(C)n(C)c1C | 112% (inactive)
CCn1c(Cc2ccccc2)nnc1SCC(=O)N1CCCCC1C (centres undefined) | 116% (inactive)
CC(=O)N1CCc2cc(CNC(=O)Nc3ccc(Br)c(C)c3)ccc21 | 85% (inactive)
CN1C(C(=O)NC(C)(C)C)=CC(c2ccc3c(c2)OCO3)=NS1(=O)=O | 84% (inactive)
COc1ccc(CCC(=O)NCCc2csc(-c3ccc(C(F)(F)F)cc3)n2)cc1 | 80% (inactive)
O=C(CSc1c2c(nc3cc(Cl)ccc13)CCCC2)N1CCN(c2ccccc2)CC1 | 44% (inactive)
Cc1cccc(CN2C(=O)CC(c3ccc(Cl)cc3)c3c(C)nn(-c4nc(C)cc(C)n4)c32)c1 (centres undefined) | 76% (inactive)
Cc1nc2nc(NC(=O)c3ccc(F)cc3)[nH]n2c(=O)c1Cc1ccccc1 | 88% (inactive)
COC(=O)c1ccc(NC(=O)Cc2coc3cc(C)ccc23)cc1 | 106% (inactive)
CCN(C(=O)c1cc2c(s1)-c1ccccc1OC2)c1cccc(C(F)(F)F)c1 | 14% (active)
O=C(CC1N=C2c3ccccc3N=C(SCc3ccccc3F)N2C1=O)NCc1cccs1 (centres undefined) | 75% (inactive)
CCOc1ccc(NC(=O)N2CCC(CN3CCc4ccccc4C3)CC2)cc1 | -3% (active)
Cc1ccc(-n2cc(-c3ccccc3)c3c(N4CCCCC4)ncnc32)cc1 | 80% (inactive)
Cc1cccn2c(=O)cc(COc3cccc(NC(=O)c4ccccc4F)c3)nc12 | -6% (active)
CC(=O)Nc1ccc(NS(=O)(=O)c2c(C(=O)N3CCC(C)CC3)c(C)n(C)c2C)cc1 | -3% (active)
Cc1ccc2ncc(C(=O)NCc3ccccc3Cl)c(=O)n2c1 | 93% (inactive)
CCOC(=O)c1cnc2ccc(OCC)cc2c1NCCN(C)C | 103% (inactive)
COc1ccccc1CNC(=O)Cn1ncn2c(cc3sccc32)c1=O | 76% (inactive)
COc1ccc(NC(=O)CSc2nc(-c3ccc(OC)cc3)cc(=O)[nH]2)cc1 | 148% (inactive)
CCc1ccc(OCc2nc(-c3ccc(-n4cccc4)cc3)no2)cc1 | 104% (inactive)
CCOC(=O)c1c(S(=O)(=O)NCC(=O)Nc2cc(C)ccc2C)c(C)n(C)c1C | 66% (inactive)
CC1CCC(Nc2nc3c(-c4cccc(C(F)(F)F)c4)nnn3c3ccccc23)CC1 (centres undefined) | -1% (active)

SMILES | survival
CCOC(=O)CSc1ncnc2c1c(-c1ccccc1)cn2-c1ccc(OC)cc1 | 75% (inactive)
COc1ccccc1NC(=O)c1cnc(SCC(=O)N2CCOCC2)n(C)c1=O | 77% (inactive)
Cc1ccoc1C(=O)Nc1ccccc1C(=O)O | 102% (inactive)
CCN(CC)c1ccc(NC(=O)CCc2nc3cccnc3n2Cc2cccs2)c(C)c1 | 73% (inactive)
CCC1CN(S(=O)(=O)c2cc(-c3cc(C)no3)ccc2OC)c2cc(C)ccc2O1 (centres undefined) | 120% (inactive)
CCc1ccccc1N1CC(c2nc3ccccc3n2CCOc2ccc(Cl)c(C)c2)CC1=O (centres undefined) | 2% (active)
COc1ccc(-c2nc3ccccc3o2)cc1NC(=O)CSc1ccc(Cl)cc1 | 73% (inactive)
Cc1ccccc1C(=O)Nc1ccc2c(c1)CCCN2C(=O)c1cccs1 | 77% (inactive)
CN(C)C(=O)c1ccc(S(=O)(=O)NCc2ccc(Cl)cc2)s1 | 123% (inactive)
COc1cccc(Cc2nc3ccccc3nc2SCC(=O)Nc2cc(OC)ccc2OC)c1 | 60% (inactive)
CC(=O)NC1Sc2ccccc2N=C1c1ccccc1 (centres undefined) | 112% (inactive)
CC(=O)N1c2ccccc2C(=O)C1N1CCN(c2cc(Cl)ccc2C)CC1 (centres undefined) | 138% (inactive)
CCC(=O)N1c2ccccc2C(C)(c2ccccc2)CC1(C)C (centres undefined) | -3% (active)
O=C(Nc1ccc2oc(=O)ccc2c1)c1cccc(F)c1 | 106% (inactive)
Cc1cc(N2CCN(c3cccc(C(F)(F)F)c3)CC2)n2nc(-c3ccccc3C)nc2n1 | 11% (active)
O=C(Cn1cnc2nc3c(cc2c1=O)CCCC3)N1CCN(c2cccc(C(F)(F)F)c2)CC1 | 14% (active)
COc1ccc(-n2nc(C(=O)N3CCN(c4ccccc4OC)CC3)c3c4ccccc4n(C)c3c2=O)cc1 | 80% (inactive)
Cc1c(C(=O)Nc2ccc(F)c(F)c2)oc2ccc(S(=O)(=O)N(C)C3CCCCC3)cc12 | 74% (inactive)
COc1cc(OC)cc(C(=O)Nc2ccc(S(=O)(=O)N3CCCCC3c3cccnc3)cc2)c1 (centres undefined) | 71% (inactive)
Cc1cc(Cl)ccc1NC(=O)CCn1nc(C)c2c(C)n(-c3ccccc3)nc2c1=O | 68% (inactive)
Cc1cc2oc(C(=O)Nc3ccc(S(=O)(=O)N4CCCCCC4)cc3)cc(=O)c2cc1C | 80% (inactive)
O=C(CN1C(=O)COc2ccc(S(=O)(=O)N3CCCCCC3)cc21)NCCc1ccccc1 | 92% (inactive)
COc1ccc(-c2noc(-c3ccc(N4CCC(C)CC4)c([N+](=O)[O-])c3)n2)cc1OC | 89% (inactive)
Cc1ccc(C(=O)COC(=O)c2cc(-c3ccc(Cl)cc3)nc3ccccc23)cc1 | 117% (inactive)

SMILES | survival
CCCSc1nc(=O)c2c(n1C)NC(=O)CC2c1cccc(F)c1F (centres undefined) | 82% (inactive)
Cc1ccc(NC(=O)c2cnn3c(C(F)F)cc(-c4ccccc4)nc23)cc1F | 86% (inactive)
CCOC(=O)CC(NC(=O)CCc1c(C)nc2c(c1C)c(=O)n(C)c(=O)n2C)c1ccc(OCC)c(OC)c1 (centres undefined) | 82% (inactive)
CCn1c(O)c(/C=C/c2nc3ccccc3n2CC)sc1=S | 108% (inactive)
CCOc1ccc(-c2c(C)nn3c(C)c(C(=O)NCCc4ccccc4)cnc23)cc1OCC | 53% (inactive)
CCOc1ccccc1NC(=O)CN1C=NS(=O)(=O)c2ccccc21 | 59% (inactive)
COc1ccc(NC(=O)c2oc3ccc(S(=O)(=O)N4CCOCC4)cc3c2C)c(OC)c1 | 152% (inactive)
O=C(NC1CCCC1)C(c1ccccc1)N(Cc1ccccc1F)C(=O)c1ccco1 (centres undefined) | 118% (inactive)
Cc1cc(F)ccc1NC(=O)C1CCCN(C(=O)c2cnn(-c3ccccc3)c2-n2cccc2)C1 (centres undefined) | 85% (inactive)
Cc1ccc2nc(NC(=O)CSc3nccn3Cc3ccccc3)sc2c1 | 10% (active)
Cc1ccc(OCC(=O)Nc2ccc(C(=O)OCc3cc(=O)n4nc(C5CC5)sc4n3)cc2)cc1 | 81% (inactive)
Cc1ccc(C(C)C)c(OCC(=O)Nc2cccc(NC(=O)c3ccco3)c2)c1 | 12% (active)
CSc1cccc(NC(=O)C2CCN(S(=O)(=O)c3ccc4[nH]c(=O)ccc4c3)CC2)c1 | 101% (inactive)
COc1cccc(NC(=O)C2=C(C)C(=O)OC23CCN(C(C)=O)CC3)c1 | 79% (inactive)
O=C(CSc1nc2c(c(=O)[nH]1)CCC2)Nc1cc(C(F)(F)F)ccc1Cl | 85% (inactive)
CCOC(=O)c1cnc2ccc(Cl)cc2c1Nc1ccc(OCC)cc1 | -3% (active)
CCOC(=O)c1cc(-c2ccccc2)n(CCC(=O)NCCc2ccccc2)c1C | -2% (active)
Cc1cccc(-c2nc3c4ccccc4nc(NCc4ccccc4Cl)n3n2)c1 | 163% (inactive)
COc1ccc(OC)c(CNC(=O)Cc2ccc(NC(=O)N3CCSc4ncccc43)cc2)c1 | 64% (inactive)
c1ccc2c(c1)ncn2CCn1cnc2ccccc21 | 104% (inactive)
CCCCN1CC(c2nc3ccccc3n2CCCCOc2c(C)cccc2C)CC1=O (centres undefined) | 61% (inactive)
O=c1c2cc3c(nc2ncn1Cc1ccc(Cl)cc1)CCCC3 | 76% (inactive)
CCCSc1ncc(Cl)c(C(=O)Nc2ccc(S(=O)(=O)N(C)c3ccccc3)cc2)n1 | 84% (inactive)
CCOC(=O)c1c(C)oc2nc(C)nc(Nc3cc(C)ccc3OC)c12 | 85% (inactive)

SMILES | survival
CCN(Cc1ccccc1)c1ncnc2c1cnn2-c1ccc(F)cc1 | 55% (inactive)
CCC(C)S(=O)(=O)c1oc(-c2ccc(F)cc2)nc1S(=O)(=O)c1ccc(F)cc1 (centres undefined) | 49% (inactive)
CCc1ccccc1NC(=O)Cn1nc(C(F)(F)F)c2c1CCC2 | 74% (inactive)
Cn1nc(C(=O)NCCc2ccc(Cl)cc2)c2c1-c1ccccc1SC2 | 82% (inactive)
O=c1sc2ccccc2n1CCCOc1ccccc1 | 116% (inactive)
COc1ccccc1NC(=O)c1ccc(C)o1 | 104% (inactive)
CCOC(=O)c1ccc(N2C(=O)c3n[nH]c(-c4ccco4)c3C2c2ccc(F)cc2)cc1 (centres undefined) | 9% (active)
COC(=O)c1cc(S(=O)(=O)N2CCN(c3cc(Cl)ccc3C)CC2)c[nH]1 | 8% (active)
O=C(NCc1ccc(F)cc1)C(=O)NCC(c1ccco1)S(=O)(=O)c1cccs1 (centres undefined) | 0% (active)
CCC(=O)Nc1ccc(-c2nc3ccc(NC(=O)CC)cc3[nH]2)cc1 | 113% (inactive)
CC(C)(C)NC(=O)CSc1nc(-c2ccc(F)cc2)cc(C(F)(F)F)n1 | 78% (inactive)
CC1CCc2c(sc3nc(SCC(=O)Nc4c[nH]c(=O)[nH]c4=O)[nH]c(=O)c23)C1 (centres undefined) | 107% (inactive)
Cc1ccccc1OCCn1cc(C(=O)C2CCCCC2)c2ccccc21 | 124% (inactive)
CCCS(=O)(=O)Nc1cc2c(cc1NCc1ccccc1)n(C)c(=O)n2C | 82% (inactive)
CCc1ccc(Cn2c(CNS(=O)(=O)c3ccc(F)c(Cl)c3)nc3cccnc32)cc1 | -3% (active)
CCn1cc(C(=O)N2CCN(c3cc(Cl)ccc3C)CC2)c(=O)c2cc(S(=O)(=O)N3CCOCC3)ccc21 | 86% (inactive)
CCOc1ccc(CCNC(c2nnc(-c3ccccc3)o2)c2ccccc2Cl)cc1OCC (centres undefined) | 4% (active)
COc1cc(OC)c(Nc2nc3ccccc3c3nncn23)cc1Cl | 136% (inactive)
COc1ccccc1N1CCN(CC(=O)N2CCCC2)CC1 | 94% (inactive)
Cn1c(C(=O)NCCc2ccccc2)cc2cc(S(=O)(=O)N3CCCCC3)ccc21 | 73% (inactive)
CCn1c(SCC(=O)Nc2ccccc2C(=O)OC)nc2ccsc2c1=O | 83% (inactive)
CC1CCCN(CCCNC(=O)c2cc(Sc3ccc(F)cc3)nc3ccccc23)C1 (centres undefined) | 14% (active)
